Screening data from PubChem BioAssay.
Sampled rows, rich in hits. Any-hit rate of the full collection: about 3.8%.
Nrf2 block: Nrf2 pathway inhibition. A549 ARE-Fluc reporter, luciferase luminescence, 18-24 h. Potency, µM (top dose mostly 46 µM), for inactives: at the top dose activity change, negative = inhibition, most hits filed as inhibitors. 360,000 compounds, 2.1% hits. AID 504444; further: on the % scale 0 is the no-effect control and ±100 the full control effect; nearly all actives have a fitted effect of over 60% in size
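In this cell-based qHTS, ARE-driven firefly luciferase in A549 cells reports Nrf2 activity; the luminescent signal after BugLite lysis is the measured value, with a prior CellTiter-Fluor read for cell health.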
TGFb SMAD3 inh: TGF-b pathway inhibition. AID 588855. 410,000 compounds, 1.2% hits. HepG2 CAGA-GFP TGF-b/SMAD3 reporter, GFP fluorescence, 18 h; TGF-beta stimulated, 500 pg/mL final. Potency, µM (titrated, usually from 46.1 µM), without a hit: at the top dose activity, negative = inhibition, hits mostly inhibitors; further: on the % scale 0 is the no-effect control and ±100 the full control effect; nearly all actives have a fitted effect of over 65% in size
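First, reporter cells (HEPG2 CAGA-GFP) rested 2 h at 37 degrees C. Next, compounds were pinned in and TGF-beta added to 500 pg/mL final. After 18 h, GFP was imaged per cell and summed per well.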
ATXN2 expr inh: inhibitors of ATXN2 expression; HEK-293 ATXN2-luciferase reporter, luminescence, 24 h; Potency, µM (series often up to 57 µM), for the others: top-dose activity change, negative = inhibition, actives largely listed as inhibitors; 360,000 compounds, 0.72% hits; AID 1745845; further: on the % scale 0 is the no-effect control and ±100 the full control effect; nearly all actives have a fitted effect of over 55% in size
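ATXN2-luciferase reporter cells (luciferase flanked by upstream and downstream ATXN2 gene portions) were treated 24 h at 37 °C with compounds at up to 57 uM. SteadyGlo luminescence gave expression; GF-AFC fluorescence gave viability.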
S2 tox: reduces viability in counter-screen for ATXN expression inhibitors; S2 cells (HEK-293 line with an ATXN2-luciferase reporter) viability, CellTiter-Fluor protease fluorescence, 24 h; Potency, µM (highest dose often 56.7 µM), actives largely listed as cytotoxic; 400,000 compounds, 0.49% hits; AID 651635; further: nearly all actives have a fitted effect of over 40% in size
HepG2 viability: HepG2 cytotoxicity, counter-screen for TGF-b inhibitors; HepG2 CAGA-GFP viability, ATP luminescence, 18 h; Potency, µM (doses to about 46.1 µM), without a hit: at the top dose activity change, negative = cytotoxicity, actives largely listed as cytotoxic; 410,000 compounds, 0.76% hits
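HepG2 CAGA-GFP cells (1000/well, DMEM with 1% FBS) received compound, then TGF-beta at 500 pg/mL final, and were incubated 18 hours at 37 degrees C. Viability was read by CellTiter-Glo luminescence. Media-only wells were set as complete cell-killing and DMSO as no toxicity.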
A549 tox-1: counter-screen for Nrf2 inhibitors: cytotoxicity in A549 cells; 390,000 compounds, 0.16% hits; Potency, µM (titrated, usually from 46 µM), for inactives: top-dose activity change, negative = cytotoxicity, most hits filed as inhibitors; A549 ARE-Fluc cells, CellTiter-Fluor viability, 18-24 h; further: on the % scale 0 is the no-effect control and ±100 the full control effect
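Cytotoxicity counterscreen: CellTiter-Fluor fluorescence was measured in A549 ARE_Fluc cells after 18-24 h of compound exposure in a concentration series. The subsequent BugLite luminescent read reports ARE-luciferase activity.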
FLuc counter 3: firefly luciferase inhibition, Nrf2 hit validation. shares compounds with Nrf2 block. purified firefly luciferase, luminescence inhibition. Potency, µM (titrated, usually from 57.5 µM), for inactives: top-dose activity change, negative = inhibition, usual class: inhibitors. 1,400 compounds, 4% hits. AID 720522; further: on the % scale 0 is the no-effect control and ±100 the full control effect; nearly all actives have a fitted effect of over 65% in size
Target sequence (P08659 whole entry, looked up): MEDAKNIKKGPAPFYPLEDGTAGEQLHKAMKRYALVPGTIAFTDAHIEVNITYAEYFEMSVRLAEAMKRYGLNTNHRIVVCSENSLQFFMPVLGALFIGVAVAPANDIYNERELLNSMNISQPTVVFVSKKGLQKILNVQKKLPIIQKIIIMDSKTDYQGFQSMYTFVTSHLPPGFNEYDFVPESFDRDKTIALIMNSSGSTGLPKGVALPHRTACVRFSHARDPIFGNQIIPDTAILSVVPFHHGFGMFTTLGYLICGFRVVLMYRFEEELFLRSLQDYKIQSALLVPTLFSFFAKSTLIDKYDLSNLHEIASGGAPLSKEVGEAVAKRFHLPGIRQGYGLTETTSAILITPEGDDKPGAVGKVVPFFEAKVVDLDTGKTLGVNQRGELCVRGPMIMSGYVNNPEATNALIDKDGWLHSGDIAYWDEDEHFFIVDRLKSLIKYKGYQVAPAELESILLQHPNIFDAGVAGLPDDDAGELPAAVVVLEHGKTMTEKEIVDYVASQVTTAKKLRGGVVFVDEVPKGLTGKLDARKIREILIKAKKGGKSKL
A549 tox-2: toxic to A549 ARE-Fluc cells in Nrf2 counterscreen; shares compounds with Nrf2 block; A549 ARE-Fluc cells, cytotoxicity counterscreen; Potency, µM (doses to about 46.1 µM), for the others: at the top dose activity change, negative = cytotoxicity, usual class: inhibitors; 1,400 compounds, 2% hits; AID 720523;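 further: cells exposed to compounds for 18 to 24 hours; on the % scale 0 is the no-effect control and ±100 the full control effect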
Nrf2 ARE inh: reduces Nrf2 ARE reporter signal in A549 cells | shares compounds with Nrf2 block | Potency, µM (titrated, usually from 46.1 µM), for the others: at the highest dose activity change, negative = inhibition, most hits filed as inhibitors | A549 ARE-firefly luciferase reporter, luminescence | 1,400 compounds, 74% hits; further: on the % scale 0 is the no-effect control and ±100 the full control effect; nearly all actives have a fitted effect of over 65% in size
Active calls of the source: *; i = inactive; ? = inconclusive; nt = no result shown; [ ] = another dose, or the depositor's remark. The call rests on the fitted dose curve; in most records, active means well fitted curve in the direction sought with a large enough effect; inconclusive means small, poorly fitted or top-dose-only effect, or another doubt; inactive means no such curve, though single readings can be large; an effect the other way counts as inactive or inconclusive. Potency means the concentration at half of the fitted maximal effect.

SMILES	Nrf2 block	TGFb SMAD3 inh	ATXN2 expr inh	S2 tox	HepG2 viability	A549 tox-1	FLuc counter 3	A549 tox-2	Nrf2 ARE inh
COc1ccccc1CNC(=O)CCc1c(C)nc2cc(-c3ccc(Cl)cc3)nn2c1C	-15%	-6%	-18%	i	-40%	2%	nt	nt	nt
COc1cccc(CN(C)C(=O)c2cc(COc3ccc4ncccc4c3)on2)c1	3.7µM*	-18%	?	?	10%	?	-8%	-1%	7.3µM*
Cc1ccc(NC(=O)c2cc(-c3cccs3)nc3ccccc23)c(C)c1	-8%	-31%	-9%	i	-19%	-2%	nt	nt	nt
NC(=O)c1cccc(-c2coc3c(C(=O)NCc4ccccc4)cccc23)c1	nt	?	4%	?	-18%	nt	nt	nt	nt
Clc1ccc(N2CCN(c3ncnc4c3nc3n4CCCC3)CC2)cc1	4.6µM*	-3%	nt	nt	-15%	-4%	4%	-2%	1.5µM*
Nc1nnnn1-c1ccccc1	nt	nt	-6%	i	nt	nt	nt	nt	nt
COC(=O)c1cccc(NC(=O)Nc2ccc(Cl)cc2)c1	-17%	?	0%	i	-12%	-9%	nt	nt	nt
CC12CCC(=O)C=C1CCC1C2C(O)CC2(C)C1CCC2(O)C(=O)CO (centres undefined)	0.12µM*	-1%	-6%	i	-43%	-9%	-1%	-5%	0.092µM*
Cc1cc(CN(C)C(=O)c2cc(COc3ccc4ncccc4c3)on2)on1	4.6µM*	-12%	-10%	i	-18%	-17%	-25%	-3%	5.2µM*
CC(C)c1ccc(N2C(=O)CC(NNC(=O)c3cccnc3)C2=O)cc1 (centres undefined)	1%	33%	-6%	i	0%	1%	nt	nt	nt
Nc1ncnc2c(C3OC(CO)C(O)C3O)c[nH]c12 (centres undefined)	0.23µM*	-3%	?	nt	3.2µM*	?	2%	?	0.1µM*
CC(C)c1cnc2c(c1SCC(=O)N1CCCCC1)c(=O)n(C)c(=O)n2C	nt	-29%	nt	nt	-25%	1%	nt	nt	nt
O=C(COc1ccccc1-c1nc(-c2ccccc2)no1)Nc1cccc([N+](=O)[O-])c1	?	1%	nt	nt	-3%	-9%	nt	nt	nt
COc1ccccc1-n1cnnc1SCC(=O)Nc1nc(C)c(Cl)cc1Cl	-6%	?	1%	i	1%	1%	nt	nt	nt
C=CCC[C@H](Cc1ccc(F)cc1)C(=O)OC[C@H](Cc1c[nH]c2ccccc12)NC(=O)[C@H](CC=C)CC(=O)N[C@H](CO)Cc1ccccc1	9%	-19%	-9%	?	-7%	-1%	nt	nt	nt
O=C(c1cc(COc2ccc3ncccc3c2)on1)N1CCC(O)CC1	8.2µM*	1%	-23%[11.3 µM]	i	-5%	-5%	-26%	-1%	-8%
CC(C)c1ccc(NS(=O)(=O)c2ccc(Cl)nc2)cc1	-15%	-21%	-27%	i	-30%	6%	nt	nt	nt
CCCC(=O)NC1=C(Cl)C(=O)c2ccccc2C1=O	-13%	-31%	-19%	nt	-105%	?	nt	nt	nt
O=S(=O)(c1ccc(-c2csc(=Nc3ccc(OC(F)(F)Cl)cc3)n2CCCO)cc1)N1CCCC1	6.5µM*	3.5µM*	nt	nt	-41%	?	-7%	?	7.3µM*
COc1cc(OC)cc(-c2cc3nc(C)c(CCC(=O)Nc4ccc(C(C)=O)cc4)c(C)n3n2)c1	4.1µM*	12%	nt	nt	0%	-10%	-12%	-5%	18µM*
N#CCC(=N)N1CCN(c2ccc(F)cc2)CC1	4%	1%	6%	i	-5%	0%	nt	nt	nt
COc1ccc(C2=Nn3c([n+](C)c4ccccc43)SC2)cc1	2.1µM*	?	nt	?	-6%	-25%	0%	?	nt
CCCc1ccc(C2Sc3ccccc3NC3=C2C(=O)c2ccccc23)cc1 (centres undefined)	?	?	?	nt	-39%	?	nt	nt	nt
O=C(c1cc(COc2ccc3ncccc3c2)on1)N1CCCC1	4.1µM*	16%	15%	i	-17%	3%	?	-3%	?
CN(C)S(=O)(=O)c1ccc(N2CCN(S(=O)(=O)c3ccc(F)cc3)CC2)c(Cl)c1	5.8µM*	?	-33%	i	-58%	-17%	-1%	-18%	?
SMILES	Nrf2 block	TGFb SMAD3 inh	ATXN2 expr inh	S2 tox	HepG2 viability	A549 tox-1	FLuc counter 3	A549 tox-2	Nrf2 ARE inh
COc1ccc(C=NNc2nc3ccccc3s2)cc1	?	-2%	-59%	i	-27%	0%	nt	nt	nt
O=C(c1ccc2c(c1)N(Cc1ccc(Cl)cc1)C(=O)c1ccccc1S2(=O)=O)N1CCCC1	-7%	?	-28%	i	-16%	-3%	nt	nt	nt
Cc1cc(C)nc(SCc2ccc(C(=O)NNC(=O)Nc3cccc(Cl)c3)cc2)n1	9.2µM*	?	?	?	-72%	?	-23%	?	15µM*
CC(=O)N(C)c1ccc(OCC(O)Cn2c(C)nc3ccccc32)cc1 (centres undefined)	9.2µM*	-4%	nt	i	-2%	-18%	1%	7%	?
CCOC(=O)c1sc(NC(=O)c2cc(-c3ccccc3)nc3ccccc23)c(C#N)c1C	4.6µM*	?	?	?	-4%	?	11µM*	?	6.5µM*
O=C(Nc1ccc2oc(-c3cccnc3)nc2c1)c1ccc(-c2cccc(OC(F)(F)F)c2)o1	1.5µM*	-14%	nt	nt	-2%	-3%	-24%	-9%	1.8µM*
